An excerpt weighted towards active compounds, which were near 3.1% of everything screened.
Tb PFK inh-1 = qHTS Assay to Find Inhibitors of T. brucei phosphofructokinase | T. brucei PFK, ADP-Glo luminescence | ATP-dependent 6-phosphofructokinase (Trypanosoma brucei brucei), O15648 | Potency, µM (doses to about 57.5 µM), for the others: at the top dose activity, negative = inhibition, actives largely listed as inhibitors | AID 485367, 2010 | hit rate 0.17% among 330,000;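 note: 0% = uninhibited 1x PFK enzyme wells and -100% = no-enzyme wells; nearly all actives have a fitted effect of over 60% in size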
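In TEA buffer at pH 8.0 with 5 mM MgCl2, enzyme (1.25 nM) converted F6P (0.5 mM) and ATP (0.1 mM) for 45 min at room temperature. ADP product was read by luciferase luminescence.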
VDR inh = Inhibitors of the vitamin D receptor (VDR): qHTS. Vitamin D3 receptor (Homo sapiens), P11473. hit rate 0.93% among 400,000. VDR-SRC2-3 peptide fluorescence polarization, 2 h. Potency, µM, for inactives: max response, negative = inhibition, most hits filed as inhibitors; note: % is set by controls: 0 for no effect and ±100 for the full control effect
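Reagent solutions, kept cold and dark, are dispensed first; compounds are then pinned in at 23 nl, plates briefly spun, and incubated 2 h at ambient temperature. Inhibition of VDR–SRC2-3 peptide binding is read by fluorescence polarization.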
S-ASM inh = Inhibitors of Secretory Acid Sphingomyelinase (S-ASM): qHTS; Sphingomyelin phosphodiesterase (Homo sapiens), P17405; Potency, µM (titrated, usually from 57.5 µM), for inactives: top-dose activity change, negative = inhibition, hits mostly inhibitors; AID 504937, 2011; placental ASM, HMU-PC fluorogenic substrate, 60 min; hit rate 0.006% among 340,000
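Fluorogenic HMU-PC substrate (9 uM final) is turned over by placental ASM in 60 min at 37 C after a 10 min compound preincubation. Reaction ended by alkaline stop (pH 10), with fluorescence read at 386/447 nm.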
TDP1 inh = qHTS Assay for Inhibitors of Tyrosyl-DNA Phosphodiesterase (TDP1); Tyrosyl-DNA phosphodiesterase 1 (Homo sapiens), Q9NUW8; recombinant TDP1, AlphaScreen DNA substrate cleavage; Potency, µM (series often up to 130 µM), for inactives: top-dose activity change, negative = inhibition, most hits filed as inhibitors; hit rate 0.28% among 350,000; AID 485290, 2010; note: % is set by controls: 0 for no effect and ±100 for the full control effect; nearly all actives have a fitted effect of over 40% in size
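AlphaScreen read-out: signal falls as enzyme removes the 3' tyrosine-FITC from a 5'-biotinylated DNA oligo (15 nM, 5 min, RT). Enzyme was E. coli-made recombinant Tdp1 at 1 nM, exposed to compound for 15 min beforehand; beads 10 ug/ml, 10 min.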
Pin1 inhibitor = qHTS Assay to Find Inhibitors of Pin1. Pin1 FP peptide displacement, HiFluor488, 10 min. hit rate 0.009% among 390,000. Peptidyl-prolyl cis-trans isomerase NIMA-interacting 1 (Homo sapiens), Q13526. AID 504891, 2011. Potency, µM (highest dose often 115 µM), for inactives: at the top dose activity, negative = inhibition, usual class: inhibitors; active = well fitted inhibition curve with a large enough effect in the polarisation, with a control signal flat, not every such curve was filed as active; inconclusive = small, poorly fitted or top-dose-only effect, or effect the other way, or a change in a side signal; inactive = no such curve, though single readings can be large or run the other way; the % refers to the polarisation; note: % is set by controls: 0 for no effect and ±100 for the full control effect
Target sequence (Q13526 whole entry, looked up): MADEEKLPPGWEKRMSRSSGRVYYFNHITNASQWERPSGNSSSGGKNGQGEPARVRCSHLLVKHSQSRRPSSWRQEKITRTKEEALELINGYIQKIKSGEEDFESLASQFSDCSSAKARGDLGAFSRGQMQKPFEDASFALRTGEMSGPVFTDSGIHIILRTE
PLK1 PBD inh = qHTS for Inhibitors of PLK1-PDB (polo-like kinase 1 - polo-box domain): Primary Screen. hit rate 2.8% among 360,000. Potency, µM, for inactives: max response, negative = inhibition, hits mostly inhibitors. Plk1 PBD binding of FITC phosphopeptide, fluorescence polarization. Serine/threonine-protein kinase PLK1 (Homo sapiens), P53350; note: series mostly up to about 57 µM; % is set by controls: 0 for no effect and ±100 for the full control effect; nearly all actives have a fitted effect of over 65% in size
Target sequence (P53350 whole entry, looked up, the tested form may be a part): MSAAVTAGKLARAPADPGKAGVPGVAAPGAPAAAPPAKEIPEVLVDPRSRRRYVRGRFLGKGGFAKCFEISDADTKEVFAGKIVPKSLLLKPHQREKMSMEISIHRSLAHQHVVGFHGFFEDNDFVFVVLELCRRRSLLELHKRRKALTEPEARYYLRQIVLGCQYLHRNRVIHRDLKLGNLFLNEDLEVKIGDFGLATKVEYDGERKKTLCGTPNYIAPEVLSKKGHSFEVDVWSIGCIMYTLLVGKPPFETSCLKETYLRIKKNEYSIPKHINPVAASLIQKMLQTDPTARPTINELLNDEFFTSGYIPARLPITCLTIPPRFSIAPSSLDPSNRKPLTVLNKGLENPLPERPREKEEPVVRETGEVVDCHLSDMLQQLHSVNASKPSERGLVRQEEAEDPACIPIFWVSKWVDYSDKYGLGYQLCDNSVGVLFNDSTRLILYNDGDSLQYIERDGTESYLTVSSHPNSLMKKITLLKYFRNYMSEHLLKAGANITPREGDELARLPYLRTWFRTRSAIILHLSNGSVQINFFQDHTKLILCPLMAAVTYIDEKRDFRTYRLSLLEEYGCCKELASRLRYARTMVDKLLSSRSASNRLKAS
Tb PFK KinaseGlo = Tb PFK orthogonal confirmatory assay using ATP depletion (Kinase-Glo Plus) as an alternative measure of Tb PFK activity: Hit Validation | shares compounds with Tb PFK inh-1 | Tb PFK enzyme, ATP depletion, Kinase-Glo Plus luminescence | Potency, µM (top dose mostly 57.5 µM), for the others: top-dose inhibition | hit rate 47% among 1,100 | AID 504636, 2011; calls by dose curve; note: nearly all actives have a fitted effect of over 60% in size
Tb PFK inh-2 = Inhibitors of T. brucei phosphofructokinase: Hit Validation. purified T. brucei PFK, ADP-Glo luminescence, 45 min. Potency, µM (titrated, usually from 57.5 µM), for the others: top-dose activity change, negative = inhibition, most hits filed as inhibitors. shares compounds with Tb PFK inh-1. AID 504637, 2011. hit rate 41% among 1,100;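 note: plate controls were full PFK enzyme control for no effect and no enzyme control for full effect; nearly all actives have a fitted effect of over 60% in size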
VDR confirm = qHTS for Inhibitors of the vitamin D receptor (VDR): Hit Validation in Primary Screen; hit rate 89% among 840; VDR-coactivator inhibition assay, qHTS confirmation; Potency, µM, usual class: inhibitors; AID 602199, 2012; shares compounds with VDR inh
VDR FP fluor = qHTS for Inhibitors of the vitamin D receptor (VDR): Hit Validation using a Fluorescein Assay; Potency, µM (highest dose often 57.1 µM), for inactives: top-dose activity change, negative = inhibition, actives largely listed as inhibitors; hit rate 48% among 840; shares compounds with VDR inh; AID 602200, 2012; VDR-coactivator binding, fluorescein fluorescence polarization
VDR bla reporter = qHTS for Inhibitors of the vitamin D receptor (VDR): Hit Validation using a Beta-Lactamase Assay | shares compounds with VDR inh | VDR beta-lactamase reporter cells, FRET ratio; cells co-treated with VDR agonist LG190178 | Potency, µM (series often up to 46.1 µM), inactives show at the top dose activity change, negative = inhibition, most hits filed as inhibitors | hit rate 23% among 840; note: % is set by controls: 0 for no effect and ±100 for the full control effect
VDR viability = qHTS for Inhibitors of the vitamin D receptor (VDR): Hit Validation using a Cytotoxicity Assay; shares compounds with VDR inh; cytotoxicity counter-screen, cell viability, qHTS; Potency, µM (top dose mostly 48.3 µM), without a hit: at the top dose activity change, negative = cytotoxicity, usual class: cytotoxic; hit rate 18% among 840;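 note: plate controls were DMSO for no effect and high-concentration cycloheximide for full effect; nearly all actives have a fitted effect of over 75% in size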
TbPYK confirm = qHTS of Trypanosoma Brucei Inhibitors: Confirmatory Assay for Cherry-picked Compounds; recombinant TbPYK, Kinase-Glo ATP luminescence; Potency, µM (highest dose often 76.9 µM), without a hit: top-dose activity change, negative = inhibition, most hits filed as inhibitors; shares compounds with PLK1 PBD inh; hit rate 67% among 890; note: % is set by controls: 0 for no effect and ±100 for the full control effect; nearly all actives have a fitted effect of over 70% in size
TbPYK orthogonal = qHTS of Trypanosoma Brucei Inhibitors: Orthogonal Assay for Cherry-picked Compounds; recombinant TbPYK, ADP-Glo luminescence, 60 min; hit rate 62% among 890; Potency, µM (titrated, usually from 76.9 µM), without a hit: at the top dose activity change, negative = inhibition, hits mostly inhibitors; shares compounds with PLK1 PBD inh; note: % is set by controls: 0 for no effect and ±100 for the full control effect; nearly all actives have a fitted effect of over 75% in size
* hit, by the source's call; ? = inconclusive; . = not tested or not shown; [ ] = another dose, or the depositor's remark. Unless noted, calls come from the whole dose curve; as a rule, active = well fitted curve in the direction sought with a large enough effect; inconclusive = small, poorly fitted or top-dose-only effect, or another doubt; inactive = no such curve, though single readings can be large; an effect the other way counts as inactive or inconclusive. Potency is the fitted concentration of half-maximal effect.

SMILES	Tb PFK inh-1	VDR inh	S-ASM inh	TDP1 inh	Pin1 inhibitor	PLK1 PBD inh	Tb PFK KinaseGlo	Tb PFK inh-2	TbPYK confirm	TbPYK orthogonal	others
O=C(O)c1ccc2c(c1)C(=O)/C(=C/c1ccccc1)C2=O	?	?	0%	.	.	2.4µM*	-16%	?	16µM*	35µM*
O=C1CC(=O)N(c2ccc3c(c2)OCO3)C(=O)N1	18%	-3%	7%	0%	17%	?	.	.	.	.
CN(C)C(=O)Oc1ccc([N+](=O)[O-])cc1	1%	-9%	-1%	0%	-2%	0%	.	.	.	.
Oc1ccc(C(=S)N2CCN(Cc3ccccc3)CC2)cc1	?	50µM*	-3%	0%	4%	2.7µM*	9.5µM*	19µM*	16µM*	32µM*
CC1C=CC(C)C(C(=O)O)C1C(=O)O (centres undefined)	?	5%	6%	.	?	?	?	?	.	.
CCc1c(C)sc(NC(=O)c2ccoc2C)c1C(N)=O	?	35µM*	1%	4%	1%	2.7µM*	3.4µM*	8.5µM*	14µM*	16µM*	VDR confirm=6.7*;VDR FP fluor=?;VDR bla reporter=5%;VDR viability=-10%
Cc1c(C=C2C(=O)N(C)C(=O)N(C)C2=O)c(=O)n(-c2ccccc2)n1C	?	-5%	1%	-1%	54%	?	.	.	.	.
Cc1cc(NS(=O)(=O)c2ccc(NC(=O)/C=C/c3ccc(C)o3)cc2)nc(C)n1	?	?	0%	-14%	0%	8.4µM*	-12%	?	7.9µM*	11µM*
Cc1ccccc1CN1C(=O)C(C)N=C(c2ccccc2)c2ccccc21 (centres undefined)	.	1%	.	2%	0%	.	.	.	.	.
CN1CCN(C(=S)c2ccc(Br)cc2)CC1	?	?	6%	3%	0%	4.2µM*	12µM*	13µM*	7.1µM*	7.9µM*
O=C1CCC(C(=O)Nc2cccc(S(=O)(=O)Nc3ccccc3F)c2)=NN1	?	25µM*	-2%	1%	-3%	2.4µM*	3.4µM*	9.5µM*	6.3µM*	6.3µM*	VDR confirm=?;VDR FP fluor=?;VDR bla reporter=25%;VDR viability=14%
O=C(/C=C1\C(=O)Nc2ccccc21)/C=C1\C(=O)Nc2ccccc21	?	56µM*	-16%	3%	?	8.4µM*	1.7µM*	4.8µM*	18µM*	18µM*	VDR confirm=12*;VDR FP fluor=?;VDR bla reporter=?;VDR viability=?
Oc1ccc(C2C[C@H]3CC[C@@H]2C3)cc1O (some centres undefined)	?	-13%	1%	.	4%	?	12µM*	13µM*	10µM*	14µM*
S=C(c1ccc(Br)cc1)N1CCN(Cc2ccccc2)CC1	?	?	-1%	0%	6%	6.7µM*	8.5µM*	27µM*	1.3µM*	8.9µM*
COc1ccc(N2C(=O)/C(=C/c3cccs3)NC2=S)cc1	15µM*	?	-4%	3%	2%	2.7µM*	6µM*	6µM*	8.9µM*	13µM*
O=C1NC(=O)N(c2ccccc2)C(=O)/C1=C/c1ccc(Sc2ccccc2)o1	19%	?	1%	-12%	25%	?	.	.	.	.
CCOC(=O)C1(c2ccccc2)CCN(CCc2ccc(NC(=O)CCC(=O)O)cc2)CC1	.	13%	1%	.	-5%	-4%	.	.	.	.
C[C@]12CCC3C(CC[C@H]4C[C@@H](O)CC[C@]34C)[C@@H]1CCC2=O (some centres undefined)	.	-15%	.	5%	.	.	.	.	.	.
CN1CCN(C(=O)c2sc(=S)n(-c3ccccc3)c2N)CC1	11µM*	45µM*	2%	-1%	-10%	1.5µM*	3.8µM*	5.4µM*	0.63µM*	0.89µM*	VDR confirm=11*;VDR FP fluor=?;VDR bla reporter=-5%;VDR viability=-5%
